HSF1 activator: increases HSF-1 driven luciferase reporter signal; NIH3T3-HGL HSF-1 luciferase reporter, MG132, 8 h; 100% = twice DMSO control signal; activation, % at 9 µM; hit rate 1.7% among 300,000;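 active = mean replicate activation of at least 50% with a set share of replicates each reaching 50%; inconclusive = only one of those two conditions met; inactive = mean below 50% and too few replicates reaching it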
NR0B1 inh: NR0B1 (DAX1) inhibition; inhibition, % at 6.75 µM; AID 504766; HEK293 Gal4-DAX1 luciferase reporter, luminescence; hit rate 0.99% among 340,000;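 active = inhibition above the mean over all tested compounds plus 3 SD, cut at about 4.2% in these data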;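 also: inhibition shows as a rise in luminescence from relieved DAX1 repression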
Target sequence (P51843 207-470 limits assumed): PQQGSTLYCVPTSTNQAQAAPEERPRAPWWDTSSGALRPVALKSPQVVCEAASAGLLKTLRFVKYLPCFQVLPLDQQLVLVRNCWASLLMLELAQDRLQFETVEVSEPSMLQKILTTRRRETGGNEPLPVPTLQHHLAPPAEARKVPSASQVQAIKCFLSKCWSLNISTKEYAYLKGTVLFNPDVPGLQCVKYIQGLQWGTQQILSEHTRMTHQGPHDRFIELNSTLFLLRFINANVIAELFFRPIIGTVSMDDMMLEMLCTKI
GAA850 FXN act: activators of GAA850 frataxin (FXN) promoter | HEK293 lucGAA850 FXN promoter luciferase reporter, 24 h; percent of 10 µM SAHA response | activation, % at 6 µM | hit rate 0.56% among 360,000 | AID 540364;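 active = activation above the average of all compounds screened plus 3 SD, cutoff fixed separately per campaign, cut at about 7.5% in these data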
HSF1 inh: HSF1 inhibition. hit rate 0.77% among 300,000. AID 2098. NIH3T3-HGL HSE-luciferase, MG132-induced, luminescence 8 h; hits give low values. activity change, negative = inhibition, % at 7.5 µM (by protocol);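 active = more than half of replicate wells show activity change below -50%, luminescence cut by over half; inconclusive = some wells, but at most half, below -50%; inactive = no replicate well below -50%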;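 also: luciferase reports HSF-1 transcriptional activity via heat shock element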
AHR activator: human AHR activation; P35869; hit rate 2.5% among 320,000; AHR-responsive luciferase reporter cells, luminescence; activation, % at 5 µM; in the data active = activation above about 47%
GAA30 FXN cntr: GAA30 FXN promoter activation counter-screen. shares compounds with GAA850 FXN act. HEK293 lucGAA30 FXN promoter luciferase, 24 h; DMSO = 0%, 5 µM ipriflavone = 100%. activation, % at 6 µM. hit rate 66% among 1,900. AID 588350;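 active = mean activation above the mean of solvent-only control wells plus 3 SD, cut at about 22% in these data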;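 also: counterscreen of GAA850 promoter hits where activity marks nonselective or luminescence artifacts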
FXN GAA850 conf: confirmation of GAA850 frataxin (FXN) promoter activators; hit rate 86% among 1,900; HEK293 lucGAA850 FXN promoter luciferase reporter, 24 h; 100% = activation by SAHA; shares compounds with GAA850 FXN act; activation, % at 6 µM;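 active = mean activation above a set limit taken from the primary screen, cut at about 8% in these data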
Large screens that a line does not name were inactive (follow-up assays come after a bar, where shown). Rows were chosen to be rich in hits. Some 5.4% of all compounds tested hit in one or more screens of this group.

CC(=O)C1=C(O)C(=O)N(c2ccccn2)C1c1ccc(C)cc1 (stereo unspecified)	none
O=[N+]([O-])c1ccc(Cl)cc1Sc1nc2ccccc2o1	none
COC(=O)c1c(NC(=O)CN2CCC3(O)CCCCC3C2c2ccc(OC)cc2OC)sc(C)c1C (stereo unspecified)	GAA850 FXN act 10 | GAA30 FXN cntr 26 | FXN GAA850 conf inactive
Cc1ccccc1CS(=O)(=O)c1nnc([C@H](Cc2ccccc2)NC(=O)OC(C)(C)C)o1	GAA850 FXN act 12 | GAA30 FXN cntr inactive | FXN GAA850 conf inactive
Cc1ccc(S(=O)(=O)NC(=O)C2(C)CCN2C(=O)Cc2cccs2)nc1 (stereo unspecified)	none (no result: HSF1 activator, NR0B1 inh, HSF1 inh, AHR activator)
N#Cc1cc2c(nc1SCC(N)=O)CCCCC2	GAA850 FXN act 9.6 | GAA30 FXN cntr 108 | FXN GAA850 conf 38
COc1ccc(NC(=O)c2nc[nH]c2C(=O)NCc2ccccc2)cc1	none
CSCC(=O)NC1CCCc2c1cnn2-c1ccc(C)c(C)c1 (stereo unspecified)	none
O=[N+]([O-])c1cccc(-c2nnc(-c3ccc4c(c3)OCO4)o2)c1	none
O=C(Nc1cccc(-c2nc3ccccc3o2)c1)c1cccnc1	none
Cc1ccc2[nH]c(CSc3ccccc3)cc(=O)c2c1	none
CCCc1ccc(OCc2nc(-c3ccc(NC(=O)c4ccco4)cc3)no2)cc1	none
O=C(Nc1nnc(C2CCCCC2)s1)c1cccs1	GAA850 FXN act 7.8, AHR activator 76.5 | GAA30 FXN cntr 94.7 | FXN GAA850 conf 27.0
COc1ccc(-c2nc(CCl)cs2)cc1OC	none
COc1cc2c(cc1OC)-c1cc(N3CCCc4ccccc43)nc(=O)n1CC2	GAA850 FXN act 10 | GAA30 FXN cntr inactive | FXN GAA850 conf 16
CC[C@@]12C(=O)N(c3cccc(Cl)c3)C(=O)N1[C@H](c1ccc(Br)cc1)[C@@H]1C(=O)N(C(C)(C)C)C(=O)[C@@H]12	GAA850 FXN act 14 | GAA30 FXN cntr 35 | FXN GAA850 conf 17
Oc1ccc(-c2cn3ccccc3n2)cc1O	GAA850 FXN act 8.9 | GAA30 FXN cntr 109 | FXN GAA850 conf 33
O=C(COc1ccccc1Cl)NC(=O)NC1CCCC1	GAA850 FXN act 8.0 (no result: HSF1 activator, HSF1 inh) | GAA30 FXN cntr 111.4 | FXN GAA850 conf 29.6
COc1ccc(/C=C/C2=NNC(=O)CC2)cc1	GAA850 FXN act 7.7 | GAA30 FXN cntr 82.8 | FXN GAA850 conf 32.1
COC(=O)C1=C(C)N=C2SCCC(=O)N2C1/C=C/c1ccccc1 (stereo unspecified)	GAA850 FXN act 8.0 | GAA30 FXN cntr inactive | FXN GAA850 conf inactive
COc1cc(C(=O)Nc2nc3ccccc3[nH]2)ccc1OC(F)F	GAA850 FXN act 9.6 | GAA30 FXN cntr 86 | FXN GAA850 conf 36
O=C(CSCC(=O)Nc1cccc2ccccc12)Nc1cccc2ccccc12	GAA850 FXN act 14 | GAA30 FXN cntr 23 | FXN GAA850 conf inactive
CC(C)Cn1c(SCc2nc3ccccc3c(=O)[nH]2)nc2ccccc2c1=O	none
CC(C)(C)n1nnnc1C(c1ccc(F)cc1)N(Cc1ccc(F)cc1)Cc1ccco1 (stereo unspecified)	GAA850 FXN act 15 | GAA30 FXN cntr inactive | FXN GAA850 conf 15
Cc1ccc(S(=O)(=O)N2CCN(C(=O)c3ccc(N4CCCCC4)c([N+](=O)[O-])c3)CC2)cc1	none
C/C(CC(=O)NCc1ccccc1Cl)=N/NC(=O)c1ccccn1	GAA850 FXN act 8.2 | GAA30 FXN cntr 49.6 | FXN GAA850 conf 13.7
CCn1c(=N)n(CC(=O)c2cccc([N+](=O)[O-])c2)c2ccccc21	none
O=c1cc(-c2cccc3ccccc23)[nH][nH]1	none
CC1(C)Cc2c(c(N3CCOCC3)nc3sc(C#N)c(N)c23)CS1	GAA850 FXN act 8.3 | GAA30 FXN cntr inactive | FXN GAA850 conf 16
C/C(=N\NC(=O)c1cc(C2CC2)nc2ccccc12)c1ccc(O)cc1O	none
COCCN1CCN(c2c(C)c(C)nc3cc(-c4cccc(OC)c4)nn23)CC1	GAA850 FXN act 10 | GAA30 FXN cntr 72 | FXN GAA850 conf 20
COc1ccc(C(=O)NCC(=O)OCc2c(Cl)cccc2Cl)cc1OC	none (no result: HSF1 activator, HSF1 inh, AHR activator)
CC(C)(C)n1nc(-c2ccc(Cl)cc2)c2c(N)ncnc21	GAA850 FXN act 11.3 | GAA30 FXN cntr 64.2 | FXN GAA850 conf inactive
COc1ccc(C2=Nn3c(nnc3-c3ccco3)SC2)cc1OC	GAA850 FXN act 10.5 | GAA30 FXN cntr 36.8 | FXN GAA850 conf 19.6
O=[N+]([O-])c1ccc(Sc2nc3ccccc3o2)c([N+](=O)[O-])c1	HSF1 activator 230.3, GAA850 FXN act 15.9 | GAA30 FXN cntr inactive | FXN GAA850 conf 46.0
O=C(c1ccccc1)N1CCN(C(=O)c2ccncc2)CC1	none
Cc1cccc(/C=C/C(=O)c2ccc([N+](=O)[O-])o2)c1	HSF1 activator inconclusive, GAA850 FXN act 11.3 | GAA30 FXN cntr inactive | FXN GAA850 conf inactive
COc1ccc([C@@H]2[C@@H]3C(=O)N(C(C)(C)C)C(=O)[C@@H]3[C@]3(CC(C)C)C(=O)N(c4ccccc4)C(=O)N23)cc1	GAA850 FXN act 15 | GAA30 FXN cntr 40 | FXN GAA850 conf 18
Nn1c(Cc2ccccc2)nc2ccccc2c1=O	none
O=C(N/N=C/c1c[nH]c2ccc(Br)cc12)c1ccccn1	none

Screens: PubChem BioAssay, several laboratories
